Of roughly 8,800 targets only a part is listed; those with a hit were picked by preference. About 0.5% of all pairs of compound and target were hits. Values without a mark were called inactive.
Experiments:
Experiment in all cases: log2 fold change, soluble protein after heating vs DMSO (PISA); higher = thermal stabilisation; K562 lysate, 10 uM; active = over 0.2 and 3.5 SD of the protein, either way, in both replicates (recomputed)
alvocidib = compound: CN1CC[C@H](c2c(O)cc(O)c3c(=O)cc(-c4ccccc4Cl)oc23)[C@H](O)C1 [alvocidib]
In short: (§1)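 Dounce homogenisation of K562 pellets in PBS pH 7.4 with 1 mM MgCl2 produced a crude extract, used at 1 mg/mL protein. Exposure to 10 μM compound lasted 30 min, and aliquots were then heated for 3 min across 48°C-58°C, pooled and brought to 0.5% NP-40 at 4°C. The supernatant after 21,000xg for 90 min was quantified by TMTpro 16plex LC-MS/MS with channel sums equalised. Duplicate values are given as log-two fold change in thermal stability relative to solvent controls.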

Tubastatin A = compound: CN1CCc2c(c3ccccc3n2Cc2ccc(C(=O)NO)cc2)C1 [Tubastatin A]
In short: as §1

[1] = compound: CNC(=O)C1=CC=CC=C1NC2=NC(=NC=C2Cl)NC3=C(C=C(C=C3)N4CCOCC4)OC
In short: as §1

defactinib = compound: CNC(=O)c1ccc(Nc2ncc(C(F)(F)F)c(NCc3nccnc3N(C)S(C)(=O)=O)n2)cc1 [defactinib]
In short: as §1

[2] = compound: CNc1nc(-c2ccc3c(N)n[nH]c3c2)cc(N2C[C@@H](C(=O)NC3CCCCC3)CC[C@H]2C)n1
In short: as §1

encorafenib = compound: COC(=O)N[C@@H](C)CNc1nccc(-c2cn(C(C)C)nc2-c2cc(Cl)cc(NS(C)(=O)=O)c2F)n1 [encorafenib]
In short: as §1

[3] = compound: COC(=O)[C@H](CCSC)NC(=O)C1=C(C=C(C=C1)NC[C@H](CS)N)C2=CC=CC=C2
In short: as §1

alisertib = compound: COc1cc(Nc2ncc3c(n2)-c2ccc(Cl)cc2C(c2c(F)cccc2OC)=NC3)ccc1C(=O)O [alisertib]
In short: as §1

[4] = compound: COc1cc2nc(-c3cc(F)ccc3O)nc(N[C@@H]3CNC[C@H]3C(C)(C)O)c2cc1OC
In short: as §1

gefitinib = compound: COc1cc2ncnc(Nc3ccc(F)c(Cl)c3)c2cc1OCCCN1CCOCC1 [gefitinib]
In short: as §1

lapatinib = compound: CS(=O)(=O)CCNCc1ccc(-c2ccc3ncnc(Nc4ccc(OCc5cccc(F)c5)c(Cl)c4)c3c2)o1 [lapatinib]
In short: as §1

pictilisib = compound: CS(=O)(=O)N1CCN(Cc2cc3nc(-c4cccc5[nH]ncc45)nc(N4CCOCC4)c3s2)CC1 [pictilisib]
In short: as §1

crizotinib = compound: C[C@@H](Oc1cc(-c2cnn(C3CCNCC3)c2)cnc1N)c1c(Cl)ccc(F)c1Cl [crizotinib]
In short: as §1

[5] = compound: C[C@H](C1=CC=C(C=C1)C(=O)NC2=C3C=CNC3=NC=C2)N
In short: as §1

duvelisib = compound: C[C@H](Nc1ncnc2nc[nH]c12)c1cc2cccc(Cl)c2c(=O)n1-c1ccccc1 [duvelisib]
In short: as §1

gandotinib = compound: Cc1cc(Nc2cc(CN3CCOCC3)c3nc(C)c(Cc4ccc(Cl)cc4F)n3n2)n[nH]1 [gandotinib]
In short: as §1

tozasertib = compound: Cc1cc(Nc2cc(N3CCN(C)CC3)nc(Sc3ccc(NC(=O)C4CC4)cc3)n2)n[nH]1 [tozasertib]
In short: as §1

doramapimod = compound: Cc1ccc(-n2nc(C(C)(C)C)cc2NC(=O)Nc2ccc(OCCN3CCOCC3)c3ccccc23)cc1 [doramapimod]
In short: as §1

bafetinib = compound: Cc1ccc(NC(=O)c2ccc(CN3CC[C@H](N(C)C)C3)c(C(F)(F)F)c2)cc1Nc1nccc(-c2cncnc2)n1 [bafetinib]
In short: as §1

[6] = compound: Cc1cccc(CC(=O)N2CCc3c2ccc(-c2cn(C)c4ncnc(N)c24)c3F)n1
In short: as §1

Sequence of UniProt Q93096 (Q93096 whole entry, looked up): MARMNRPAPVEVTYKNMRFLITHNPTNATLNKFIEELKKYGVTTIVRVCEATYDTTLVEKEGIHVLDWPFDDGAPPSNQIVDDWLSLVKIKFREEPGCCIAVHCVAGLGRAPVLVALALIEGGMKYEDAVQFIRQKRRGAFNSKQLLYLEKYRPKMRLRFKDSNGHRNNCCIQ
Sequence of UniProt P42356 (P42356 whole entry, looked up): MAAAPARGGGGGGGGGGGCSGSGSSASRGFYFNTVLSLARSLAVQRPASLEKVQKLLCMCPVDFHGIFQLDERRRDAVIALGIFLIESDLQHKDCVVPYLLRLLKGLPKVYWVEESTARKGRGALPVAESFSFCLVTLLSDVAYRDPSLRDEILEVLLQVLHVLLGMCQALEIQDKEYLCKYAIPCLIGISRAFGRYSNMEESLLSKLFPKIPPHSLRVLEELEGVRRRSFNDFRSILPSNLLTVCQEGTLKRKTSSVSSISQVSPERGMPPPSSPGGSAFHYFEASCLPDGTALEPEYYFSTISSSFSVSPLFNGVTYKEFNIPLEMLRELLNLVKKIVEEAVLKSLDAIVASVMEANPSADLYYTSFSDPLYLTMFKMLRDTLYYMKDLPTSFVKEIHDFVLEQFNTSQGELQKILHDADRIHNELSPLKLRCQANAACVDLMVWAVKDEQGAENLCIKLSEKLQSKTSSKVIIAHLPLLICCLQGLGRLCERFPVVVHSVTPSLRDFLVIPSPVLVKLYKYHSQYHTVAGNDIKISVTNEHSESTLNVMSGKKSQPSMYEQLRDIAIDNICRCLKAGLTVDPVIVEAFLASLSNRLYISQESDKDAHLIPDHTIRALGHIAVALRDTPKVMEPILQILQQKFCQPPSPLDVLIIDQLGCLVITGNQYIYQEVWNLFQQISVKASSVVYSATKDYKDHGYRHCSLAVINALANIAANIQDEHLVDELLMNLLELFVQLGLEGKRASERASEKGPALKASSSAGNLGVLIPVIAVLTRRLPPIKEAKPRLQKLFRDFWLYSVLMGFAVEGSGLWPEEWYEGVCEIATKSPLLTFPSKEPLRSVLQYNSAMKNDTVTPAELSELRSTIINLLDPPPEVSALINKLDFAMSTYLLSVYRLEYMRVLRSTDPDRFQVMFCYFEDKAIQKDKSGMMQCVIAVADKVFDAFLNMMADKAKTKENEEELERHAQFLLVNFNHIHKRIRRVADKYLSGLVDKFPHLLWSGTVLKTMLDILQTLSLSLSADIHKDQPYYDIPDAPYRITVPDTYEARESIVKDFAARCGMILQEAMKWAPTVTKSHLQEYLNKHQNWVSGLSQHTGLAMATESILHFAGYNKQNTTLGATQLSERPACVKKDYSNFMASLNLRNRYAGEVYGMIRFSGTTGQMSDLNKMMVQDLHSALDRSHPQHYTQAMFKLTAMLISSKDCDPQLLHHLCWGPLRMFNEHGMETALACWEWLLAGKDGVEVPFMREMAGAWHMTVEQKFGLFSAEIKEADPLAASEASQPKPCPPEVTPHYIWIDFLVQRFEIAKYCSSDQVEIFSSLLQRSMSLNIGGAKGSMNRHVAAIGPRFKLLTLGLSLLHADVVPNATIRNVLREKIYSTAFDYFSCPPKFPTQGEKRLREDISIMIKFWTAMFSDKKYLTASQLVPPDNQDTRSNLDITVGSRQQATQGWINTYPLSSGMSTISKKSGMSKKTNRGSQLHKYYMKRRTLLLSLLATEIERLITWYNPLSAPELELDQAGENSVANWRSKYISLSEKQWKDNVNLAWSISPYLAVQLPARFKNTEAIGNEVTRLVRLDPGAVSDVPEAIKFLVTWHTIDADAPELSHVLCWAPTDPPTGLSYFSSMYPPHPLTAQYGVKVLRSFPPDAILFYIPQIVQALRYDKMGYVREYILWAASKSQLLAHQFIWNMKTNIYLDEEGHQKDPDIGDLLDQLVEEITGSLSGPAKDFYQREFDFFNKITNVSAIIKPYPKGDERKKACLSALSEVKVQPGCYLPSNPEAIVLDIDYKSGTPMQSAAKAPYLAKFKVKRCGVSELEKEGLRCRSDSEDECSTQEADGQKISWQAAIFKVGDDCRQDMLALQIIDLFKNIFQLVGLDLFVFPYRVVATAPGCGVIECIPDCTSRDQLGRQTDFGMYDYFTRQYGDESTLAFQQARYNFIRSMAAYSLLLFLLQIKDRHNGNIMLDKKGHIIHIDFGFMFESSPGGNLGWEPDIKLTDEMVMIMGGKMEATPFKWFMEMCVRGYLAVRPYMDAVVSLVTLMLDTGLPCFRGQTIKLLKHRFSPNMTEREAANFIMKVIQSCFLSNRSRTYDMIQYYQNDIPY
Sequence of UniProt Q9Y244 (Q9Y244 whole entry, looked up): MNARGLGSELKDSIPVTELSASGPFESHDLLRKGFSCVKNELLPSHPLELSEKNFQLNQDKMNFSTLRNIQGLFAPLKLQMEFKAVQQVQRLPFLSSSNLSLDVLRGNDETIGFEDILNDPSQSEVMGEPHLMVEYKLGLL
Sequence of UniProt O94906 (O94906 whole entry, looked up): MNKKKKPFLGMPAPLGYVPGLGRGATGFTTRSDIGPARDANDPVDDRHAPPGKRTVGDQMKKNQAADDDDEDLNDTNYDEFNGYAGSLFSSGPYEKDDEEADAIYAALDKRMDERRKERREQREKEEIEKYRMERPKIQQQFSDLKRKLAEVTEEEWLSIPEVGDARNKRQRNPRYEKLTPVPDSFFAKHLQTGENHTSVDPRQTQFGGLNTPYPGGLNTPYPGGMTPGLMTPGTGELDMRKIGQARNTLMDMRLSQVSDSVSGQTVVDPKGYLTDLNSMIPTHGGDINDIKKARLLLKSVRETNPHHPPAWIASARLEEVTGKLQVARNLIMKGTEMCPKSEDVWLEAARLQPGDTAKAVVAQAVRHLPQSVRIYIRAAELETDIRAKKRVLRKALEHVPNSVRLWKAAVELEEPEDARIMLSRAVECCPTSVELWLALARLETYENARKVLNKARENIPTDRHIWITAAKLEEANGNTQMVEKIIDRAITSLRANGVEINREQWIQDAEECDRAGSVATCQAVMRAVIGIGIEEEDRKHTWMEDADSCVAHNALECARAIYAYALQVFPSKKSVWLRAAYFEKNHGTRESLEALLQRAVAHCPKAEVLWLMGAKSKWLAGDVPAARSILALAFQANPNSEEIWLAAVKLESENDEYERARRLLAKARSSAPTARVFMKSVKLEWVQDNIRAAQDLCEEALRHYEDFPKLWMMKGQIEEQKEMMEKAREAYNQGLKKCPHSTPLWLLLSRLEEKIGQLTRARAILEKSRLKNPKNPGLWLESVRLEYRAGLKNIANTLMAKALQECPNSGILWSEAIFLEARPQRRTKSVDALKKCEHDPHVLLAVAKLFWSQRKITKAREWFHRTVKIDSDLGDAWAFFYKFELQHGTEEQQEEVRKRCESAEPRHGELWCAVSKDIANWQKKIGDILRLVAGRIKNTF
Sequence of UniProt Q9UHX1 (Q9UHX1 whole entry, looked up): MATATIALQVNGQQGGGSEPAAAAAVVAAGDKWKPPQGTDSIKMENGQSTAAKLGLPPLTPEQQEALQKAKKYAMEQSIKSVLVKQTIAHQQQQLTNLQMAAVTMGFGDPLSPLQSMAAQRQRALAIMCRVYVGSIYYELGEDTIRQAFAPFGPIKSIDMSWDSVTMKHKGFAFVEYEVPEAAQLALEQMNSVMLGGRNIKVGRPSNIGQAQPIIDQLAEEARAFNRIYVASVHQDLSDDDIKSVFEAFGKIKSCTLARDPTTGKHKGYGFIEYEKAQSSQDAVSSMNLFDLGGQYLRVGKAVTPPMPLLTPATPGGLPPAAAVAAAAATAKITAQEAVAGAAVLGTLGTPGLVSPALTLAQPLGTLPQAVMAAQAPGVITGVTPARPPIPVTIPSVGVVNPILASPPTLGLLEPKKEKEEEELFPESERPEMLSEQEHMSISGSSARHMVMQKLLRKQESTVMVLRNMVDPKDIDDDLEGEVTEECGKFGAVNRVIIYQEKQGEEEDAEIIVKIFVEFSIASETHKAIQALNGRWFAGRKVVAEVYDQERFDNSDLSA
Sequence of UniProt Q9H939 (Q9H939 whole entry, looked up): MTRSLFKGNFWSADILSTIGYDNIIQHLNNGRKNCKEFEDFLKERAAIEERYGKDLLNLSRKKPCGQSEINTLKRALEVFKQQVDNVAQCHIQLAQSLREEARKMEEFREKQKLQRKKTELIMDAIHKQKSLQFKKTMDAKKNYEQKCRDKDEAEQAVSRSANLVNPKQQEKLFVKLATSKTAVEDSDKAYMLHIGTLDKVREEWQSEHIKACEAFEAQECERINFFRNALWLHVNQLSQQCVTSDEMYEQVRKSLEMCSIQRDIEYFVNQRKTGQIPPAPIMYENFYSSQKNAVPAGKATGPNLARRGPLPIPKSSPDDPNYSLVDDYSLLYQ
Sequence of UniProt O00541 (O00541 whole entry, looked up): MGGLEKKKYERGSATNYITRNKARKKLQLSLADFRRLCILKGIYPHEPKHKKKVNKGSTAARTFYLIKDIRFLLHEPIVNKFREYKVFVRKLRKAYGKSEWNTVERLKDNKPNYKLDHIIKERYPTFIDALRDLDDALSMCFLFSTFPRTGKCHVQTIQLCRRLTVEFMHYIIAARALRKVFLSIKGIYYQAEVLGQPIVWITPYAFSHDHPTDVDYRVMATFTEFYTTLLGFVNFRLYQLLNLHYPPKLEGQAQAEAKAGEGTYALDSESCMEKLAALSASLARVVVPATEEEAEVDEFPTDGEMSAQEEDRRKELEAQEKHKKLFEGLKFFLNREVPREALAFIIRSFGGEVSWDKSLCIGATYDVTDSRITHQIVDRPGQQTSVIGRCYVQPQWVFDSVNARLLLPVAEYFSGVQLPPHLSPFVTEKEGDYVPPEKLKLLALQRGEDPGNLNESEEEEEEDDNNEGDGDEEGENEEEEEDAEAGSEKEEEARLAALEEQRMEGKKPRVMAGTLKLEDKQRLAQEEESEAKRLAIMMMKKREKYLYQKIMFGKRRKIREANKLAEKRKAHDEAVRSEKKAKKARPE
Sequence of UniProt Q9H0N5 (Q9H0N5 whole entry, looked up): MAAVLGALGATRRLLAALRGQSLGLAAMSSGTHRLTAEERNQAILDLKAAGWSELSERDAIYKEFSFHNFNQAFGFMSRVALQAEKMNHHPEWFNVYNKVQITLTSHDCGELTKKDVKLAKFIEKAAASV

| Target | log2 fold change (alvocidib) | log2 fold change (Tubastatin A) | log2 fold change [1] | log2 fold change (defactinib) | log2 fold change [2] | log2 fold change (encorafenib) | log2 fold change [3] | log2 fold change (alisertib) | log2 fold change [4] | log2 fold change (gefitinib) | log2 fold change (lapatinib) | log2 fold change (pictilisib) | log2 fold change (crizotinib) | log2 fold change [5] | log2 fold change (duvelisib) | log2 fold change (gandotinib) | log2 fold change (tozasertib) | log2 fold change (doramapimod) | log2 fold change (bafetinib) | log2 fold change [6] |
| --- | --- | --- | --- | --- | --- | --- | --- | --- | --- | --- | --- | --- | --- | --- | --- | --- | --- | --- | --- | --- |
| PI4KA (UniProt P42356) | -0.006 | -0.165 | 0.035 | 0.006 | -0.029 | 0.026 | -0.005 | 0.028 | 0.019 | 0 | -0.03 | 0.097 | -0.005 | -0.043 | 0.189 | -0.033 | 0.013 | -0.002 | -0.075 | 0.073 |
| POLR2F (UniProt P61218) | 0.272 | -0.07 | 0.031 | 0.085 | 0.2 | -0.036 | -0.02 | 0.065 | 0.003 | -0.097 | 0.036 | -0.062 | -0.024 | 1.12 (active) | -0.018 | -0.166 | 0.156 | 0.025 | -0.076 | -0.189 |
| POMP (UniProt Q9Y244) | 0.072 | -0.061 | 0.035 | 0.024 | -0.03 | 0.074 | -0.002 | -0.013 | -0.033 | -0.093 | 0.048 | 0.031 | -0.054 | 0.221 | 0.11 | -0.063 | 0.022 | 0.038 | 0.017 | -0.038 |
| PUF60 (UniProt Q9UHX1) | 0.003 | 0.019 | -0.02 | -0.012 | 0.008 | -0.013 | 0.019 | 0.005 | -0.009 | -0.022 | 0 | -0.037 | 0.036 | 0.092 | -0.01 | -0.05 | -0.017 | -0.012 | 0.012 | -0.058 |
| PSTPIP2 (UniProt Q9H939) | -0.006 | -0.04 | 0.031 | -0.016 | 0.026 | 0.023 | 0.002 | -0.052 | -0.03 | -0.028 | 0.009 | 0.019 | -0.047 | 0.062 | -0.023 | -0.095 | 0.012 | 0.002 | -0.014 | -0.027 |
| PEF1 (UniProt Q9UBV8) | 0.027 | 0.097 | 0.029 | 0.087 | 0.029 | 0.039 | -0.034 | -0.017 | 0.029 | -0.02 | 0.019 | 0.041 | -0.002 | 0.051 | -0.004 | -0.055 | 0.032 | -0.01 | -0.027 | 0.051 |
| PTP4A1 (UniProt Q93096) | 0.05 | 0.033 | 0.023 | 0.033 | 0.023 | 0.006 | -0.006 | -0.056 | -0.015 | 0.049 | -0.002 | 0.008 | 0.09 | 0.133 | 0.023 | -0.031 | 0.001 | -0.009 | -0.042 | -0.055 |
| PLEKHO2 (UniProt Q8TD55) | -0.067 | -0.228 | 0.281 | -0.001 | -0.106 | 0.007 | 0.054 | -0.004 | 0 | 0.043 | 0.045 | 0.184 | 0.057 | 0.039 | 0.062 | -0.018 | -0.137 | 0.005 | -0.193 | 0.07 |
| POGK (UniProt Q9P215) | -0.015 | -0.011 | 0.001 | 0.059 | -0.02 | -0.052 | 0.028 | 0.071 | -0.012 | -0.013 | -0.055 | -0.026 | 0.022 | -0.384 (active) | 0.01 | 0.095 | -0.101 | 0.111 | -0.109 | 0.142 |
| PPP4R2 (UniProt Q9NY27) | 0.021 | 0.013 | 0.018 | 0.015 | 0.014 | 0.025 | -0.014 | -0.058 | -0.002 | -0.01 | 0.057 | -0.003 | 0.023 | 0.159 | 0.003 | -0.011 | -0.007 | -0.022 | 0.021 | -0.048 |
| PRPF6 (UniProt O94906) | 0.006 | -0.096 | 0.01 | 0.025 | -0.011 | 0.024 | 0.22 (active) | 0.008 | 0.009 | -0.016 | -0.008 | 0.009 | -0.06 | -0.023 | -0.023 | -0.08 | 0.023 | 0.064 | -0.056 | 0.031 |
| PCF11 (UniProt O94913) | -0.018 | -0.12 | 0.002 | 0.041 | 0.078 | 0.036 | -0.021 | 0.009 | 0.042 | 0.002 | -0.017 | -0.014 | -0.018 | 0.058 | 0.005 | -0.086 | -0.004 | -0.031 | -0.021 | -0.017 |
| PUS1 (UniProt Q9Y606) | -0.002 | -0.049 | -0.008 | 0.002 | -0.029 | 0 | 0.086 | 0.005 | 0.014 | -0.019 | -0.042 | -0.058 | -0.062 | -0.006 | 0.008 | -0.033 | 0.012 | 0.006 | -0.047 | 0.027 |
| PES1 (UniProt O00541) | -0.017 | -0.044 | 0.05 | 0.005 | 0.017 | 0.006 | 0.35 (active) | 0.028 | -0.003 | 0.007 | 0.006 | 0.005 | -0.001 | -0.027 | 0.01 | -0.025 | 0.004 | -0.021 | -0.014 | 0.064 |
| PCBD2 (UniProt Q9H0N5) | -0.124 | 0.012 | 0.01 | -0.045 | -0.059 | -0.008 | -0.039 | 0.058 | 0.031 | 0.071 | -0.014 | -0.009 | -0.051 | -0.228 (active) | 0.028 | 0.141 | 0.031 | 0.008 | -0.063 | 0.096 |
| PKP3 isoform 2 (UniProt Q9Y446) | -0.011 | -0.126 | 0.067 | 0.035 | 0.017 | 0.098 | 0.095 | 0.019 | 0.031 | -0.018 | -0.007 | -0.004 | 0.043 | -0.024 | -0.048 | 0.04 | -0.039 | 0.08 | -0.085 | 0.027 |
